# Tests used:
# Experiment in all cases: PBM binding z-score (relative to random genomic background probes); higher = stronger binding; sequences stand for … in GC…GCGATTGACAGCGTAGAATGAAGG
# [1] = test system: PPARg:RXRa DBDmut IVT, anti-RXR (DBD mutation: RXRa K156A/R161A, NR concentration 270 nM, RXRa partner concentration 90 nM)
# Summary of the method: (§1)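 Ligand-free nuclear receptor dimers were bound for 1 h to custom Agilent 4×180K protein-binding microarrays. Detection used antibodies against each partner (one per run). Binding z-scores rest on regression-normalized fluorescence, with random background probes as the reference.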
# [2] = test system: PPARg:RXRa IVT, anti-PPARg (NR concentration 270 nM, RXRa partner concentration 90 nM)
# Summary of the method: as §1
# [3] = test system: PPARg DBDmut:RXRa IVT, anti-PPARg (DBD mutation: PPARg1 K132A/R137A, NR concentration 270 nM, RXRa partner concentration 90 nM)
# Summary of the method: as §1
# [4] = test system: PPARg DBDmut IVT, anti-PPARg (DBD mutation: PPARg1 K132A/R137A, NR concentration 270 nM)
# Summary of the method: as §1
# [5] = test system: PPARg homodimer (NR concentration 180 nM)
# Summary of the method: as §1
# [6] = test system: PXR:RXRa (NR concentration 270 nM, RXRa partner concentration 90 nM)
# Summary of the method: as §1
# [7] = test system: PXR homodimer (NR concentration 270 nM)
# Summary of the method: as §1
# [8] = test system: RARa:RXR (NR concentration 270 nM, RXRa partner concentration 90 nM)
# Summary of the method: as §1
# [9] = test system: RARa homodimer (NR concentration 270 nM)
# Summary of the method: as §1
# [10] = test system: RARb:RXRa (NR concentration 270 nM, RXRa partner concentration 90 nM)
# Summary of the method: as §1
Sequence,PBM binding z-score [1],PBM binding z-score [2],PBM binding z-score [3],PBM binding z-score [4],PBM binding z-score [5],PBM binding z-score [6],PBM binding z-score [7],PBM binding z-score [8],PBM binding z-score [9],PBM binding z-score [10]
CCGACTCGGGCAGAAAGGTTACCATACCATCCGG,-0.0361,0.238,-1.52,-1.19,0.529,0.674,-0.293,1.33,-0.25,1.74
GTACCAAGGTGTATAGGTCGTTGATGAGTAGGCG,0.000885,0.719,-0.0523,0.342,0.75,0.265,0.0316,0.833,0.17,0.755
TTTCAAAGTTCAAAGGTAACGTAAGTATCCACAC,0.271,2.61,1.49,1.37,3.4,5.62,4.59,6.38,1.45,4.99
ACAGACAGGTGAGTGAAGGTAACTCAGCTGGACG,0.432,0.804,0.0951,0.079,-0.0829,-0.379,-0.472,0.0819,-0.173,0.67
AGAACGAGGGCAATGAGTTGATTGCACGGGTGGC,3.14,2.43,0.337,-0.0138,-0.0601,1.65,6.35,0.166,-0.231,1.89
TCGAGTAGTTTAGTCGGGGCATTCAGCCAACATA,1.24,-0.182,-0.281,-0.699,-0.472,0.139,-0.0137,0.146,-0.408,0.0588
CAAACTAGGTCAAGAGGTCAAAATCCGCTTCCCG,7.82,8.13,1.85,1.15,4.78,5.89,1.57,7.65,1.73,5.35
CGTCACAGTTCAACTAAGGTAACGTAAAGCACGC,0.343,1.09,0.467,1.1,1.58,3.88,1.47,2.28,0.677,3.1
TCGAGTAGGTTACCAATGGGGCATGCAGCTTTCT,2.81,2.63,-0.851,-0.804,0.0945,0.0825,-0.874,0.433,-0.816,0.932
CCAGACTGGTGAGAAGGTAACTCAGCCTCGATTA,-0.548,-0.378,-1.06,-0.669,0.4,-0.321,-0.553,-0.228,-0.0331,-0.455
AGAATCAGGTTACCAAAGATCAGGGAAACGCTTG,3.77,3.08,0.88,1.06,0.0981,0.0669,-0.0157,0.359,-0.131,1.08
ACAGACAGGTGAGTAAAGGTAACTCAGCTGGACG,0.353,1.07,0.151,-0.231,-0.162,0.082,-0.77,1.06,-0.0924,0.798
TAGCCTAGGTCATGGGCCAGCATACCACGCGAAC,1.68,3.04,0.798,-0.0378,1.22,1.38,-0.554,2.74,-0.41,3.79
ACCTCTAGGTAAAGATAGTTCAGTGAATGCAAAT,2.21,1.04,-0.152,0.355,-0.326,0.747,0.128,0.271,-0.309,0.426
TAGGCTAGGTCATGGGCCAGTATACCACGCGAAC,2,3.61,1.69,-0.653,3.07,1.42,-0.616,2.78,0.534,4.04
TGTCAAAGTTCAAAGGTAACGTTAGTATCCACAC,0.507,4.64,0.572,1.49,2.93,5.67,4.38,6.71,1.65,5.29
CTATCAAGGTGAACAAGGTCGTTGATTACTATTC,3.58,3.69,0.759,0.594,0.866,2.7,2.19,2.38,0.109,2.22
CCTACTGGGCCATCAGGTCATTGGTATCAACGTT,4.05,5.2,-1.01,-0.269,1.09,1.67,0.395,2.04,-0.0401,2.25

# From the supplement of paper PMC6555819
